Screens: PubChem BioAssay, National Center for Advancing Translational Sciences (NCATS)
CtBP-E1A inh = blocks the CtBP interaction with E1A; AlphaScreen GST-E1A/His-CtBP binding, 1536-well; stronger effect = lower value; activity change, % (concentration not given with the values); 340,000 compounds, 0.49% hits; in the data active = activity change below about -65%; inconclusive = mostly about -30% to -63%
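Homogeneous bead-based format: GST-tagged E1A captured on glutathione donor beads, His-tagged CtBP on nickel acceptor beads; compounds precede bead addition by 2 h at 37 °C.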
Eya2 inh = inhibitors of human Eya2 phosphatase activity | O00167 | recombinant Eya2, OMFP fluorescence dephosphorylation (OMFP is methylfluorescein phosphate) | Potency, µM (highest dose often 76.9 µM), hits mostly inhibitors | 330,000 compounds, 0.006% hits | AID 488837
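Eya2 protein (added as 0.2 uM solution) was preincubated with compound for 10 min at ambient temperature in 50 mM HEPES pH 7.5, 50 mM NaCl, 5 uM MgCl2, 0.05% BSA, 1 mM DTT. OMFP (added at 50 uM) then reacted 10 min; fluorescence read at 485/525 nm.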
TrxR1 substrate = substrates of rat thioredoxin reductase 1; AID 588456; 390,000 compounds, 0.01% hits; Potency, µM (titrated, usually from 114 µM); purified TrxR1 substrate turnover, NADPH consumption readout; O89049; also: nearly all actives have a fitted effect of over 50% in size
Target sequence (O89049 whole entry, looked up): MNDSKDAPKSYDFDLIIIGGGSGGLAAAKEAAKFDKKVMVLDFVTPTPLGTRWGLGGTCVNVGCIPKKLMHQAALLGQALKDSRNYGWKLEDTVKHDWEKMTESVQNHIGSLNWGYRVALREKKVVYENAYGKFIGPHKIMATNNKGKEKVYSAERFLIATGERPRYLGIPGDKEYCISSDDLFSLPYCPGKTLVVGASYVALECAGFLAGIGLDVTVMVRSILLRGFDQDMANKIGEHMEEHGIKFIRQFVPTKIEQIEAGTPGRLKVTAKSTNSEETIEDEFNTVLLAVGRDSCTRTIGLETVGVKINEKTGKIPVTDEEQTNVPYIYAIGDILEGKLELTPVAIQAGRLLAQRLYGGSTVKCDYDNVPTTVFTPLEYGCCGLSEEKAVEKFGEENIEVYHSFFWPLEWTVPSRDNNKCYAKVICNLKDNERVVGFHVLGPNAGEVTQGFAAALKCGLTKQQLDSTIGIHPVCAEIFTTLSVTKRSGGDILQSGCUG
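Rat TrxR1, dispensed at 90 nM, was prereduced with 400 uM NADPH (final) for 5 min at ~22 deg C, then incubated with compound 15 min before 400 uM selenite. A first-read NADPH fluorescence drop versus no-compound background flagged substrates.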
TrxR1 inh = rat TrxR1 inhibition. O89049. recombinant rTrxR1, NADPH fluorescence consumption, selenite substrate. 390,000 compounds, 1% hits. Potency, µM (top dose mostly 114 µM), hits mostly inhibitors; also: nearly all actives have a fitted effect of over 65% in size
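Rat TrxR1 (90 nM in the dispensed reagent) was pre-reduced with 400 uM NADPH for 5 min at room temperature, then incubated with compound for 15 min. After 400 uM selenite was added, NADPH fluorescence (Ex 340/Em 450 nm) was followed for 8 min.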
GALK inh = inhibitors of human galactokinase; 270,000 compounds, 0.007% hits; Purified GALK, Kinase-Glo residual ATP luminescence; P51570; Potency, µM (doses to about 57.5 µM), actives largely listed as inhibitors
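5 nM enzyme, 35 uM ATP, 100 uM galactose, 20 mM HEPES pH8.0, 5 mM MgCl2; 1 h RT; residual ATP by Kinase-Glo Plus luminescence, qHTS format.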
Six1-Eya2 blk = inhibitors of human Six1/Eya2 interaction | Q15475+O00167 | AlphaScreen GST-Six1/His-Eya2 binding, biochemical; stronger effect = lower value | activity change, % (test concentration not listed) | 360,000 compounds, 0.56% hits; in the data active = activity change below about -65%; inconclusive = mostly about -30% to -63%
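Six1/Eya2 binding was read as AlphaScreen signal after compounds were pinned into GST-Six1 plus His-tagged Eya2 (5X stock 250/500 nM) in pH 8.0 Tris/NaCl/TCEP buffer, beads added, then incubated 1 h, 37 C, dark.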
Hits are given with their value. Compounds with a hit are over-represented: about 1.5% of the library has one in this group of screens. Unless noted, calls follow the shape of the dose curve; as a rule, active = well fitted curve in the direction sought with a large enough effect; inconclusive = small, poorly fitted or top-dose-only effect, or another doubt; inactive = no such curve, though single readings can be large; an effect the other way counts as inactive or inconclusive.

`CCOC(=O)c1c(C)oc2nc(C)nc(NCc3ccccc3OC)c12` gave TrxR1 substrate inactive and TrxR1 inh inactive.
Screening CCOC(=O)c1cccc(NS(=O)(=O)c2c(C)nc3sc(C)cn3c2=O)c1 returned TrxR1 substrate inactive and TrxR1 inh inactive.
Screening CCC(c1nnc(SCC(=O)NC23CC4CC(CC(C4)C2)C3)o1)N(C)C (stereo not given) returned CtBP-E1A inh inactive, Eya2 inh inactive, TrxR1 substrate inactive, TrxR1 inh inactive, GALK inh inactive and Six1-Eya2 blk inactive.
`COc1ccc(CNC(=O)CSc2cccc3cccnc23)cc1` gave CtBP-E1A inh inactive, Eya2 inh inactive, TrxR1 substrate inactive, TrxR1 inh inactive, GALK inh inactive and Six1-Eya2 blk inactive.
`CCOc1ccccc1NC(=O)C(=O)c1cc(C)n(-c2cccc(C)c2C)c1C` gave TrxR1 substrate inactive and TrxR1 inh inactive.
CCc1cccc(C)c1NC(=O)C1=C(C)C(=O)OC12CCC(C)CC2 (stereo not given) was read as TrxR1 substrate inactive and TrxR1 inh inactive.
Screening CC[C@@]1(c2cccc(C)c2)C(=O)N(C(=O)OC)N1C(=O)OC returned CtBP-E1A inh inactive, Eya2 inh inactive, TrxR1 substrate inactive, TrxR1 inh 2µM and Six1-Eya2 blk inactive.
`CCOC(=O)c1c(S(=O)(=O)N2CCCC(C(=O)N3CCN(c4ccc(F)cc4)CC3)C2)c(C)n(C)c1C` (stereo not given) gave TrxR1 substrate inactive and TrxR1 inh inactive.
Cc1[nH]c2ccccc2c1CCNC(=O)c1ccc2c(c1[N+](=O)[O-])C(=O)c1ccccc1C2=O was read as CtBP-E1A inh inactive, Eya2 inh inactive, TrxR1 substrate inactive, TrxR1 inh inactive, GALK inh inactive and Six1-Eya2 blk -73.
For Cc1nc2ccccc2n2c(O)c(CC(=O)O)cc12 the results were CtBP-E1A inh inactive, Eya2 inh inactive, TrxR1 substrate inactive, TrxR1 inh 35µM, GALK inh inactive and Six1-Eya2 blk inactive.
Screening COc1ccc(C(=O)C(CCCCC(CN(C)C)C(=O)c2ccc(OC)cc2)CN(C)C)cc1 (stereo not given) returned CtBP-E1A inh inactive, Eya2 inh inactive, TrxR1 substrate inactive, TrxR1 inh inactive and Six1-Eya2 blk inactive.
Screening Cc1nn(-c2ccccc2)c2nc(C3CC3)cc(C(=O)Nc3ccccc3F)c12 returned TrxR1 substrate inactive and TrxR1 inh inactive.
Screening CCc1nc2nc(C)cc(Nc3cc(Cl)ccc3C)n2n1 returned TrxR1 substrate inactive and TrxR1 inh inactive.
`O=C(COC(=O)/C=C/c1ccc(Br)o1)NCCCN1CCCC1=O` gave CtBP-E1A inh inactive, Eya2 inh inactive, TrxR1 substrate inactive, TrxR1 inh inactive, GALK inh inactive and Six1-Eya2 blk inactive.
For O=C(Oc1ccc(N(C(=O)c2ccncc2)S(=O)(=O)c2ccc(F)cc2)cc1)c1ccncc1 the results were CtBP-E1A inh inactive, Eya2 inh inactive, TrxR1 substrate inconclusive, TrxR1 inh 35µM, GALK inh inactive and Six1-Eya2 blk inactive.
Screening COc1ccc(/C=C/c2nnc(NC(=O)COc3ccc(Cl)cc3)s2)cc1 returned TrxR1 substrate inactive and TrxR1 inh inactive.
`CC(NC(=O)Cn1c(=O)oc2cc(S(=O)(=O)NCc3ccccc3)ccc21)c1ccccc1` (stereo not given) gave TrxR1 substrate inactive and TrxR1 inh inactive.
For COc1ccc(NC(=S)Nc2ncccc2C)c(OC)c1 the results were CtBP-E1A inh inactive, Eya2 inh inactive, TrxR1 substrate inactive, TrxR1 inh 1.78µM, GALK inh inactive and Six1-Eya2 blk inconclusive.
Screening COc1ccc(Cl)cc1N(C)c1nc(N2CCN(S(=O)(=O)c3ccc(C)cc3)CC2)c2ccccc2n1 returned TrxR1 substrate inactive and TrxR1 inh inactive.
Screening COc1ccc(CN2CCNC(=O)C2CC(=O)NCc2cc(C)n(C)n2)c(F)c1 (stereo not given) returned CtBP-E1A inh inactive, Eya2 inh inactive, TrxR1 substrate inactive, TrxR1 inh 39.8µM, GALK inh inactive and Six1-Eya2 blk inactive.
COc1ccc(N=C2C(=Nc3ccc(OC)cc3)N(c3ccc(OC)cc3)C(=S)N2C)cc1 was read as CtBP-E1A inh -80.0, Eya2 inh inactive, TrxR1 substrate inactive, TrxR1 inh inactive, GALK inh inactive and Six1-Eya2 blk -69.4.
O=C(O)c1ccccc1N=Nc1c(O)[nH]c2ccc([N+](=O)[O-])cc12 was read as CtBP-E1A inh -85.0, Eya2 inh inactive, TrxR1 substrate inactive, TrxR1 inh inactive and Six1-Eya2 blk -72.0.
C[n+]1ccc(C(c2c[nH]c3ccccc23)c2cc[n+](C)c3ccccc23)c2ccccc21 was read as TrxR1 substrate inactive and TrxR1 inh inactive.
`CCc1nnc(NC(=O)c2nc(S(=O)(=O)Cc3cccc(C)c3)ncc2Cl)s1` gave CtBP-E1A inh inactive, Eya2 inh inactive, TrxR1 substrate inactive, TrxR1 inh 39.8µM, GALK inh inactive and Six1-Eya2 blk inactive.
Screening O=C(CN1CCOCC1)N/N=C/c1ccc(C(=O)O)cc1 returned CtBP-E1A inh inactive, Eya2 inh inactive, TrxR1 substrate inactive, TrxR1 inh inactive, GALK inh inactive and Six1-Eya2 blk inactive.
Screening COc1ccc(OC)c(NC(=O)c2c(NCc3ccc(C)o3)sc3c2CCCCC3)c1 returned TrxR1 substrate inactive and TrxR1 inh 14.1µM.
COc1ccc(N=Cc2nc(-c3ccccc3)oc2OC(C)=O)cc1 was read as Eya2 inh inactive, TrxR1 substrate inactive, TrxR1 inh 13µM, GALK inh inactive and Six1-Eya2 blk inactive.
Screening C/C(=N\NC(=O)c1ccccc1-n1cccc1)c1ccccn1 returned CtBP-E1A inh inconclusive and Six1-Eya2 blk -92.
`COc1cccc(NC(=O)CSC2=Nc3ccccc3C3=NC(CCC(=O)NCCc4ccccc4)C(=O)N23)c1` (stereo not given) gave TrxR1 substrate inactive and TrxR1 inh inactive.
For COc1ccccc1-n1c(SCC(=O)N(C)C)nnc1-c1ccco1 the results were CtBP-E1A inh inactive, TrxR1 substrate inactive, TrxR1 inh inactive and Six1-Eya2 blk inactive.
`COCC(C)OC(=O)/C(C#N)=C\c1coc2ccc(C)cc2c1=O` (stereo not given) gave CtBP-E1A inh inactive, Eya2 inh inactive, TrxR1 substrate inactive, TrxR1 inh 28.2µM, GALK inh inactive and Six1-Eya2 blk inactive.
`CCOC(=O)c1ccc(NC2SC(=O)N(Cc3cccc(C(=O)O)c3)C2=O)cc1` (stereo not given) gave TrxR1 substrate inactive and TrxR1 inh 79.4µM.
